Source: PubChem BioAssay AID434989 (The Scripps Research Institute Molecular Screening Center, 2010)
The whole screen tested about 330,000 compounds, of which about 1,400 (0.42%) were called active.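 The calls were made as follows: active = inhibition above its plate's threshold, mean inhibition of all tested compounds on the plate plus 3 SD (cut at about 37% in these data); inactive = the rest.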 The list comes from a sample in which actives are over-represented; it also holds similar structures and randomly drawn compounds.

Biological target: Orexin/Hypocretin receptor type 1 (Homo sapiens) (UniProt O43613)
Sequence (O43613 whole entry, looked up): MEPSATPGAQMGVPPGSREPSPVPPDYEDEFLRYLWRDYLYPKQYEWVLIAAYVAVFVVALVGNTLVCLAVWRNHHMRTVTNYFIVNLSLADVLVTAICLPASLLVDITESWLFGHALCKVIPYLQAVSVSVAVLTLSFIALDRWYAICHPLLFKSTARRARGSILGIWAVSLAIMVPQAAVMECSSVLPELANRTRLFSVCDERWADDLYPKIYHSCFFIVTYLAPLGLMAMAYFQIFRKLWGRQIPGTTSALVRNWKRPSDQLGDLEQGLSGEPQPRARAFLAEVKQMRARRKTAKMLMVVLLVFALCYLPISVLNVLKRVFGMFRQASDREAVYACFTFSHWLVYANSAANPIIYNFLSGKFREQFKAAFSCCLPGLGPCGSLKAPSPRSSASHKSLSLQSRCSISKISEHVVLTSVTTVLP
Test: blockers of orexin-A calcium signaling via HCRTR1 – fluorescence, CHO/OX1R cells, Fluo-8 calcium, primary screen (AID 434989);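 also: 0% = orexin A challenge wells and 100% = SB-334867-A antagonist wells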
Settings: Fluo-8 calcium fluorescence, at 5 µM, active compounds read high

inhibition, inactive:
O=C(COC(=O)c1ccccn1)NNC(=O)c1ccc(Br)cc1 -3.43%
O=C(CN1C(=O)NC2(CCCC2)C1=O)Nc1cc(C(F)(F)F)ccc1N1CCOCC1 -28.3%
O=C1CSc2ccc(C(=O)NCc3ccccn3)cc2N1 7.19%
CN(C(=O)COC(=O)Cc1ccccc1[N+](=O)[O-])C1CCS(=O)(=O)C1 (stereo not drawn) 1.38%
CC(C)CC1NC(=O)c2cc(Cl)ccc2-n2c1nc1ccccc1c2=O (stereo not drawn) -24.4%
Cc1cc(-c2ccc(C)c(S(=O)(=O)NCCCN(Cc3ccccc3)C(C)C)c2)on1 -45.5%
COc1ccc(C2=Nn3c(nnc3-c3ccccc3OC)SC2)cc1OC1CCCC1 -19.5%
O=C(COC(=O)c1ccc(F)c(S(=O)(=O)N2CCOCC2)c1)NCc1ccc2c(c1)OCO2 4.89%
CCNC(=S)N1CCN(S(=O)(=O)c2ccc(Cl)s2)CC1 -8.33%
Cn1c(/C(C#N)=C2/CCCCCN2)nc2ccccc21 -27.9%
COc1cc(/C=C/C(=O)OCC(=O)NC2CC2)cc(OC)c1OC -7.25%
O=C(CN1C(=O)NC2(CCOc3ccccc32)C1=O)Nc1cccc([N+](=O)[O-])c1 (stereo not drawn) -4.96%
CN(C)C(=O)CCc1ccc2c3c([nH]c2c1)[C@]1(CCc2ccccc2)[C@@H](C(=O)N2CCCCC2)C[C@H](CC(=O)NCCC2=CCCCC2)C(=O)N1CC3 -7.84%
Cc1ccc(NC(=O)COC(=O)C2CC2)cc1S(=O)(=O)N1CCOCC1 0.29%
O=C(COC(=O)Cc1ccc([N+](=O)[O-])cc1)NC1CCCCCC1 -29.4%
O=C(/C=C/c1ccc(Cl)c([N+](=O)[O-])c1)c1ccc(O)cc1 -19.1%
CN(C)C(=O)CCc1ccc2c3c([nH]c2c1)[C@]1(C)[C@@H](C(=O)N2CCOCC2)C[C@H](CC(=O)NCCc2ccccn2)C(=O)N1CC3 -9.61%
CCOC(=O)C1=C(C)N(C[C@@H]2CC[C@@H](Cc3ccc(-c4ccccc4)cc3)O2)C(=O)NC1c1ccc([N+](=O)[O-])cc1 (stereo partly drawn) -13%
CC[C@@H](C)[C@@H]1CN([C@@H](C)CN2CCC[C@H]2CN2C(N)=NC[C@H]2C(C)C)C(=N)N1CCc1ccc(Cl)c(Cl)c1 -14.1%
CCN(C(=O)COC(=O)CCC(=O)c1cccs1)C1CCCCC1 -13.9%
COc1ccc(S(=O)(=O)N(C)C[C@H]2Oc3ccc(NS(=O)(=O)c4cccs4)cc3CC(=O)N([C@H](C)CO)C[C@H]2C)cc1 -17.2%
C/C(N)=C(/C#N)C(=O)COC(=O)c1cc(-c2cccc(Br)c2)nc2ccccc12 15.2%
COc1cccc(OCc2cc(C(=O)N3CCN(C(=O)c4ccco4)CC3)no2)c1 -6.35%
COC(=O)c1cccc(NC(=O)c2cccc(N3C(=O)CCC3=O)c2)c1 13.2%
COc1ccc(S(=O)(=O)Nc2cccc3c2O[C@H](CN(C)S(=O)(=O)c2ccc(OC)cc2)[C@@H](C)CN([C@H](C)CO)C3=O)cc1 -20.8%
C[C@H](CO)N1C[C@H](C)[C@@H](CN(C)S(=O)(=O)c2ccc(F)cc2)Oc2c(NC(=O)Nc3ccccc3)cccc2C1=O -5.33%
CC(Sc1nncn1C)C(=O)NCCC1=CCCCC1 (stereo not drawn) -6.11%
CCNC(=O)N(CC)C[C@H]1N[C@@](CC)(C(=O)OC)[C@H]2C(=O)N(Cc3ccccc3)C(=O)[C@@H]12 4.29%
CCOC(=O)COn1c(=O)c(-c2ccc(OCC)cc2)[n+]([O-])c2ccccc21 -31.8%
CCc1ccccc1NC(=O)c1ccc2snnc2c1 -1.72%
CN(C(=O)c1cccc(NC(=O)Cc2ccc([N+](=O)[O-])cc2)c1)C1CCC1 -24%
Cc1c(CN2CC[C@@H](N3CCN(c4ccccn4)CC3)[C@H](O)C2)[nH]c2ccc(F)cc12 -18.8%
O=C(CCC(=O)OCc1ccc(Cl)cc1)Nc1ccccc1 -9.06%
O=C(COc1ccc(Cl)cc1)NC(=S)Nc1ccccc1N1CCOCC1 -46.4%
O=C(Nc1ccc(NC(=O)c2ccco2)c(Cl)c1)c1cccc([N+](=O)[O-])c1 -19.9%
O=C(COC(=O)COc1cccc(F)c1)NCC1CCCCC1 -16.8%
CCC1CCCCN1C(=S)NC(=O)c1ccco1 (stereo not drawn) 5.19%
CC(=O)Nc1ccc(NC(=O)COC(=O)C2CCC(C(C)(C)C)CC2)cc1 (stereo not drawn) -1.79%
Cc1cc(N2C(=O)C(O)=C(C(=O)c3ccc(C)o3)C2c2ccc(OCc3ccccc3)cc2)no1 (stereo not drawn) -19.8%
Oc1cccc(/C=N/Nc2ccc(Cl)nn2)c1O -18.9%
CCN(CC(=O)NC(C)C)C(=O)c1cc(S(=O)(=O)N2CCCCC2)ccc1N1CCCCC1 -37.7%
CCOc1ccc(N2CC(C(=O)NCCN3C(=O)S/C(=C\c4cccnc4)C3=O)CC2=O)cc1 (stereo not drawn) -17.9%
CC[C@]12c3[nH]c4ccc(OC)cc4c3CCN1C(=O)C(CC(=O)NCCN1CCOCC1)C[C@@H]2C(=O)N1CCN(C(=O)C2CC2)CC1 (stereo partly drawn) -6.98%
CCN(CC(=O)Nc1ccccc1OC)C(=O)Cn1cnc2ccccc2c1=O -15.9%
CCN1C[C@@H]2[C@@H]3C(=O)N(Cc4ccccc4)C(=O)[C@@H]3[C@](Cc3ccccc3)(C(=O)OC)N2C1=NC1CCCCC1 -11.5%
Cc1cc(N2CCCC2)ccc1NC(=O)COc1ccc(Cl)cc1 23.4%
COc1cc(/C=C/C(=O)Nc2ccc(OC)c(S(=O)(=O)N3CCOCC3)c2)ccc1OCC#N 9.74%
Cc1noc(C)c1S(=O)(=O)N(C)C[C@H]1Oc2ccc(NC(=O)C3CCCCC3)cc2C(=O)N([C@H](C)CO)C[C@@H]1C -7.01%
COc1ccc2nc3n(c(=O)c2c1)-c1ccc(Cl)cc1C(=O)NC3Cc1ccccc1 (stereo not drawn) -24.8%
CCn1nnc2cc(C(=O)Nc3ccc(C(=O)OC(C)C)cc3)ccc21 -14.8%
CC[C@]12c3[nH]c4ccc(Cl)cc4c3CCN1C(=O)[C@@H](CC(=O)NCCCOC)C[C@@H]2C(=O)N1CCN(C(=O)C2CC2)CC1 -13.7%
COc1ccc(-c2nc3cc(C)ccn3c2NC2CCCCC2)cc1SC1CCCCC1 25.4%
CCOC(=O)N1CCN(C(=O)CSc2nc(=O)n3cccc(C)c3n2)CC1 -4.53%
COc1ccccc1N(CCOc1ccccc1)S(=O)(=O)c1ccccc1 -0.89%
CC(=O)c1c(C)[nH]c(C(=O)COC(=O)c2cccs2)c1C -11.4%
Cc1ccc(S(=O)(=O)N2C[C@@H]3CCCC[C@@H]3[C@@H](C)[C@H]2c2cn(Cc3ccccc3)c3ccc(F)cc23)cc1 6.16%
COc1cccc(C(=O)OCC(=O)c2[nH]c(C)c(C(C)=O)c2C)c1 11%
COc1ccc2[nH]c3c(c2c1)CCN1C(=O)C(CC(=O)NCCCN(C)C)C[C@H](C(=O)N2CCOCC2)[C@@]31CCC1CCCC1 (stereo partly drawn) -21.8%
COc1ccc(CNC(=O)CNC(=O)c2sc3ccccc3c2Cl)cc1OC -23.5%
O=C(C[C@H]1C[C@H](C(=O)N2CCOCC2)[C@@]2(CCC3CCCC3)c3[nH]c4ccc(Cl)cc4c3CCN2C1=O)NCc1ccco1 21.8%
Cc1cccc(NC(=O)NC(=S)NC(=O)c2ccccc2)c1 -26.4%
COC(=O)[C@@]1(C)[C@H]2C(=O)N(Cc3ccccc3)C(=O)[C@H]2[C@H]2CN=C(SCC3CC3)N21 -26.2%
CCN(CC)S(=O)(=O)c1ccc(N(C)Cc2ccc(C(F)(F)F)cc2)nc1 29.3%
Cc1ccc(S(=O)(=O)N2[C@@H](c3cccc4ccccc34)C(C(=O)O)=C[C@H]2C(C)(C)C)cc1 -3.21%

inhibition, active:
O=C(Cc1ccc(Cl)cc1)NC(=S)Nc1ccccc1O 61.6%
COC(=O)c1sc(-c2ccc(C(C)(C)C)cc2)cc1NC(=O)/C=C/C(=O)O 55.5%
Cc1ccc(C)c(S(=O)(=O)N2CCN(c3ncnc4sccc34)CC2)c1 51.7%
CC1(C)C=Cc2c(ccc3c2OC[C@@H](c2ccc(O)cc2O)C3)O1 47.2%
CCN(CC)c1ccc(/C=N/NC(=O)c2cnccn2)c(O)c1 48.7%
C=CCn1c(SCC(=O)Nc2nc3ccccc3s2)nnc1-c1ccccc1O 68%
Cn1c(N)c(C(=O)COC(=O)c2ccc3ccccc3c2)c(=O)n(C)c1=O 51.1%
CC1=C/C(=N\OS(=O)(=O)c2ccccc2)C=CC1=O 50.8%
Oc1ccc2ccccc2c1N=Nc1nccs1 61%
O=C(NC(Cc1c[nH]c2ccccc12)C(=O)N/N=C/c1ccc(Br)cc1)c1cccs1 (stereo not drawn) 52.5%
Cc1ccccc1OCC(=O)Nc1ccc(N2CCN(C(=O)C(C)C)CC2)c(Cl)c1 47.2%
c1ccc2c(c1)OCC(CNc1ncnc3nc[nH]c13)O2 (stereo not drawn) 90.5%
CCOc1ccc(CCNC(=O)C(CC)n2nc(C)n3c(cc4sccc43)c2=O)cc1OCC (stereo not drawn) 64.5%
CCC(C(=O)Nc1ccc(C(C)C)cc1)c1ccccc1 (stereo not drawn) 62.9%
Cc1ccccc1S(=O)(=O)N1[C@@H](c2cccc(Cl)c2)C(C(=O)O)=CC[C@H]1c1ccc(Cl)cc1 52.1%
Fc1ccc2[nH]c3c(N4CCSCC4)ncnc3c2c1 52.4%
O=[N+]([O-])c1c(NCCO)cc(Sc2nc3ccccc3s2)c2nonc12 59.3%
O=[N+]([O-])/C=C/c1ccc2c(ccn2Cc2ccccc2)c1 53.8%
CCCCCCCCCCOC(=O)Cn1c(COc2cccc(OC)c2)[n+](C)c2ccccc21 41.4%
